Assay results from PubChem BioAssay (EPA / NIEHS).
Where “and” joins values, the source holds several entries; their conditions need not be identical. Equal values may be shown once. Some compounds were tested as several samples or in several runs, with calls that do not always agree. Calls of active or inactive are those of the source. The calls were made as follows: active = hit-call score of the fitted dose curve at least 0.9, where 1 is the maximum; inactive = score below 0.9.

Key:
[1] = ATG_CRE_CIS: Attagene CIS-FACTORIAL HepG2 Assay for human cAMP Responsive Element (CRE) binding protein 3 (AID 2282926); settings: HepG2 CRE cis-reporter, Attagene multiplexed mRNA; actives raise or lower the signal
Outline: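 HepG2 cells transiently transfected with cis-element-driven multiple reporter transcription units; CRE reporter mRNA measured 24 h after dosing by RT-PCR, 6-FAM labelling, HpaI digestion and capillary electrophoresis. Bidirectional fit versus DMSO baseline.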

[2] = molecular target: CCAAT/enhancer-binding protein beta (Homo sapiens) (UniProt P17676); test: ATG_C_EBP_CIS: Attagene CIS-FACTORIAL HepG2 Assay for human CCAAT/Enhancer Binding Protein (C/EBP) beta (AID 2282927); settings: HepG2 Attagene cis-factorial transcription factor reporter; actives raise or lower the signal
Outline: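 HepG2 transiently transfected with multiplexed reporter units under cis-regulatory promoters reporting endogenous C/EBPb activity. After 24 h exposure, reporter mRNA assayed by RT-PCR, fluorescent labelling, HpaI digestion and capillary electrophoresis; bidirectional fitting versus DMSO.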

[3] = ATG_CMV_CIS: Attagene CIS-FACTORIAL HepG2 Assay for human CMV (Internal Marker) (AID 2282928); settings: HepG2 CMV promoter reporter, transcription factor profiling; actives raise or lower the signal;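 also: endpoint acts as a background internal control marker rather than a target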
Outline: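 HepG2 cells transiently transfected with multiple cis-regulated reporter units; 24 h compound exposure. Reporter mRNA quantified by RT-PCR, 6-FAM primer-extension labeling, HpaI digestion and capillary electrophoresis; bidirectional fitting against DMSO baseline.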

[4] = ATG_DR4_LXR_CIS: Attagene CIS-FACTORIAL HepG2 Assay for human Liver X Receptor (LXR), DR4 submotif (AID 2282929); settings: HepG2 Attagene DR4 cis-reporter, mRNA transcription; actives raise or lower the signal
Outline: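 HepG2 cells were transiently transfected with multiple cis-regulated reporter units and dosed for 24 hours. The DR4 reporter mRNA was quantified by RT-PCR, 6-FAM labelling and capillary electrophoresis. Bidirectional fits used DMSO as baseline.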

[5] = ATG_AP_1_CIS: Attagene CIS-FACTORIAL HepG2 Assay for human Activator Protein 1 (AP-1) (AID 2282931); settings: HepG2 Attagene cis-factorial AP-1 reporter mRNA; actives raise or lower the signal
Outline: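 HepG2 cells transiently transfected with cis-element-driven reporter transcription units, dosed for 24 hours. Reporter mRNA measured by RT-PCR, 6-FAM labelling, HpaI digestion and capillary electrophoresis. Bidirectional fitting against DMSO baseline.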

[6] = ATG_AP_2_CIS: Attagene CIS-FACTORIAL HepG2 Assay for human Activator Protein 2 (AP-2) (AID 2282932); settings: HepG2 AP-2 cis-reporter, Attagene transcription factor profiling; actives raise or lower the signal
Outline: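 Multiplexed mRNA reporter assay in HepG2: cis-regulated units report endogenous factor activity after 24 h treatment. Fluorescence from capillary electrophoresis of RT-PCR products gives the signal, with DMSO as baseline.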

[7] = molecular target: Retinoic acid receptor alpha (Homo sapiens) (UniProt P10276); test: ATG_DR5_RAR_CIS: Attagene CIS-FACTORIAL HepG2 Assay for human Retinoic Acid Receptor Alpha (RARE), DR5 submotif (AID 2282934); settings: HepG2 Attagene cis-factorial RARE DR5 reporter, mRNA; actives raise or lower the signal;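 as to AC50: reporter responds to endogenous RAR alpha beta and gamma in HepG2 not RARA alone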
Outline: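 HepG2 cells transiently transfected with multiplexed reporter units; DR5 cis-element drives reporter through endogenous transcription factors. After 24 h dosing, reporter mRNA quantified by RT-PCR, fluorescent labeling, HpaI digestion and capillary electrophoresis; bidirectional fitting versus DMSO.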

[8] = molecular target: Transcription factor E2F1 (Homo sapiens) (UniProt Q01094); test: ATG_E2F_CIS: Attagene CIS-FACTORIAL HepG2 Assay for human E2F Transcription Factor 1 (AID 2282935); settings: HepG2 Attagene cis-reporter, E2F reporter RNA transcripts; actives raise or lower the signal
Outline: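 Measures reporter transcript levels via RT-PCR with capillary electrophoresis detection in HepG2 cells harboring cis-regulated reporter units; 24 h post-dose; bidirectional curve fitting with DMSO as baseline.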

[9] = ATG_E_Box_CIS: Attagene CIS-FACTORIAL HepG2 Assay for human Enhancer Box (E-box) (AID 2282936); settings: HepG2 E-box cis-reporter transcription, actives raise or lower the signal
Outline: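 First, HepG2 cells receive multiple cis-regulated reporter constructs by transient transfection. Next, chemicals are applied for 24 h. Finally, reporter mRNA is quantified via RT-PCR and capillary electrophoresis, with DMSO as baseline.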

[10] = ATG_EGR_CIS: Attagene CIS-FACTORIAL HepG2 Assay for human Early Growth Response 1 (EGR1) (AID 2282938); settings: HepG2 Attagene CIS-FACTORIAL EGR reporter mRNA; actives raise or lower the signal
Outline: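 HepG2 cells transiently transfected with cis-element-driven multiplexed reporter units, dosed for 24 h. EGR1-element reporter mRNA quantified by RT-PCR, 6-FAM labelling, HpaI digestion and capillary electrophoresis; bidirectional fit versus DMSO.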

[11] = ATG_M_19_CIS: Attagene CIS-FACTORIAL HepG2 Assay for M19 Transcription Factor (Internal Marker) (AID 2282939); settings: HepG2 Attagene CIS-FACTORIAL M19 internal marker reporter; actives raise or lower the signal
Outline: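 Chemical-treated HepG2 (24 h) with MRTU constructs; reporter transcripts detected by fluorescent RT-PCR fragment analysis on capillary electrophoresis. Internal background marker, DMSO as baseline.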

[12] = ATG_ERE_CIS: Attagene CIS-FACTORIAL HepG2 Assay for Estrogen Response Element (ERE) (AID 2282940); settings: HepG2 ERE cis-reporter, Attagene RNA transcript; actives raise or lower the signal
Outline: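 Human liver cells (HepG2) bearing transiently transfected, promoter-regulated reporter units were exposed 24 h. Reporter mRNA induction was detected by capillary electrophoresis of labelled RT-PCR products and fitted bidirectionally to DMSO.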

[13] = ATG_Ets_CIS: Attagene CIS-FACTORIAL HepG2 Assay for human Erythroblast Transformation Specific (ETS) (AID 2282941); settings: HepG2 ETS cis-reporter transcription, actives raise or lower the signal
Outline: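 HepG2 cells transiently transfected with cis-promoter reporter transcription units were dosed for 24 h; reporter mRNA was measured by RT-PCR, 6-FAM primer extension, HpaI digestion and capillary electrophoresis, with bidirectional fitting against DMSO baseline.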

[14] = molecular target: Hepatocyte nuclear factor 3-beta (Homo sapiens) (UniProt Q9Y261); test: ATG_FoxA2_CIS: Attagene CIS-FACTORIAL HepG2 Assay for human Forkhead box A2 (FOXA2) (AID 2282942); settings: HepG2 cis-reporter transcription factor activity, 24 h; actives raise or lower the signal
Outline: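 HepG2 transiently transfected with a multiplexed cis-promoter reporter library read endogenous FOXA2 activity. After 24 h compound exposure, reporter mRNA was quantified by RT-PCR, HpaI digestion and capillary electrophoresis. Bidirectional fit against DMSO.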

[15] = ATG_FoxO_CIS: Attagene CIS-FACTORIAL HepG2 Assay for human Forkhead box O (FoxO) (AID 2282943); settings: HepG2 Attagene cis-reporter, FoxO element, mRNA; actives raise or lower the signal
Outline: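 HepG2 cells transiently transfected with cis-element-driven reporter units report endogenous FoxO activity. After 24 h chemical exposure, reporter mRNA quantified by RT-PCR, fluorescent labeling, HpaI digestion and capillary electrophoresis; bidirectional fit versus DMSO.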

[16] = ATG_GATA_CIS: Attagene CIS-FACTORIAL HepG2 Assay for human GATA Binding Protein (AID 2282944); settings: HepG2 GATA cis-element reporter, Attagene multiplex mRNA; actives raise or lower the signal
Outline: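 Transfected cis-reporter HepG2 cells were treated with chemicals for 24 hours. Total RNA was then converted to cDNA, amplified with reporter-specific primers and analysed by fluorescent capillary electrophoresis, using DMSO-treated wells as baseline.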

[17] = ATG_GLI_CIS: Attagene CIS-FACTORIAL HepG2 Assay for human Zinc Finger Protein GLI1 (AID 2282945); settings: HepG2, Attagene cis-factorial reporter mRNA, GLI element; actives raise or lower the signal
Outline: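 Transiently transfected HepG2 cells report endogenous transcription factor activity via cis-element-driven reporter units. After 24 h compound exposure, reporter mRNA was measured by RT-PCR with capillary electrophoresis; bidirectional fitting against DMSO baseline.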

[18] = ATG_BRE_CIS: Attagene CIS-FACTORIAL HepG2 Assay for human Bone Morphogenetic Protein (BMP) Response Element (BRE) (AID 2282933); settings: HepG2 BMP response element reporter, Attagene transcription factor profiling; actives raise or lower the signal
Outline: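 A HepG2 multiplex reporter system measured inducible reporter mRNA 24 h post-dosing. Detection: RT-PCR, 6-FAM primer extension, HpaI digestion, capillary electrophoresis. Activity fitted bidirectionally relative to DMSO.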

[19] = ATG_M_61_CIS: Attagene CIS-FACTORIAL HepG2 Assay for M61 Transcription Factor (Internal Marker) (AID 2282937); settings: HepG2 Attagene CIS-FACTORIAL M61 internal marker reporter; actives raise or lower the signal
Outline: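 HepG2 cells transiently transfected with multiplexed cis-promoter reporter units reporting endogenous transcription factor activity, measured 24 h after dosing. Reporter mRNA quantified by RT-PCR and capillary electrophoresis; bidirectional fit against DMSO baseline.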

[20] = molecular target: Aryl hydrocarbon receptor (Homo sapiens) (UniProt P35869); test: ATG_Ahr_CIS: Attagene CIS-FACTORIAL HepG2 Assay for human Aryl Hydrocarbon Receptor (Ahr) (AID 2282930); settings: HepG2 AhR cis-factorial reporter transcription; actives raise or lower the signal
Outline: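 HepG2 cells transiently transfected with cis-element-driven multiplexed reporter units; endogenous AhR activity read as reporter mRNA 24 h after dosing, via RT-PCR, 6-FAM labelling, HpaI digestion and capillary electrophoresis. Bidirectional fit relative to DMSO.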

Measured: AC50

Hepatocyte nuclear factor 3-beta (Homo sapiens), sequence (Q9Y261 whole entry, looked up): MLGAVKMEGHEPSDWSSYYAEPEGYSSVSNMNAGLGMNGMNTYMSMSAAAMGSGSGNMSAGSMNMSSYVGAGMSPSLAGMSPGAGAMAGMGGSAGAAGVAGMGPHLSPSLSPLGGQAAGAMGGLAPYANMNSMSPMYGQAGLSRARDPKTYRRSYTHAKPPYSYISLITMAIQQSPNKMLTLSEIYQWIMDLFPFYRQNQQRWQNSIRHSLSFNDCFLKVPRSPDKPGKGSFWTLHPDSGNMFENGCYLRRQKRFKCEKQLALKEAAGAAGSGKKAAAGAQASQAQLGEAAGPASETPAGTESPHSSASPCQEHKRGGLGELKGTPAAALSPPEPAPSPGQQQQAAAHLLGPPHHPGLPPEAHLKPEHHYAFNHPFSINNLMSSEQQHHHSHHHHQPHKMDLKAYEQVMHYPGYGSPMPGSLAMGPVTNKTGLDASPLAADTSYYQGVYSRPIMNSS
Retinoic acid receptor alpha (Homo sapiens), sequence (P10276 whole entry, looked up): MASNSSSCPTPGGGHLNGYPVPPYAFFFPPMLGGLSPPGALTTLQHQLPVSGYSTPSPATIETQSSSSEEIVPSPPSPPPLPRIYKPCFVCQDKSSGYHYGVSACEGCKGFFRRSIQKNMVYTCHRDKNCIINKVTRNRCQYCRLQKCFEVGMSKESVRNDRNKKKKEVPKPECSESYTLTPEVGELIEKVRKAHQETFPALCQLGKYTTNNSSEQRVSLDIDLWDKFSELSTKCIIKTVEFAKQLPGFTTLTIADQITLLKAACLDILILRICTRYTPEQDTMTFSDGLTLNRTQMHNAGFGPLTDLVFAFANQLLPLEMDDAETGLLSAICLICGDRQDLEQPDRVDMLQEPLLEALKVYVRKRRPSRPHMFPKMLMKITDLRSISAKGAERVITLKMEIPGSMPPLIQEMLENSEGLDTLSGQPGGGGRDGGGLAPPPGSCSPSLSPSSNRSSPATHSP
Transcription factor E2F1 (Homo sapiens), sequence (Q01094 whole entry, looked up): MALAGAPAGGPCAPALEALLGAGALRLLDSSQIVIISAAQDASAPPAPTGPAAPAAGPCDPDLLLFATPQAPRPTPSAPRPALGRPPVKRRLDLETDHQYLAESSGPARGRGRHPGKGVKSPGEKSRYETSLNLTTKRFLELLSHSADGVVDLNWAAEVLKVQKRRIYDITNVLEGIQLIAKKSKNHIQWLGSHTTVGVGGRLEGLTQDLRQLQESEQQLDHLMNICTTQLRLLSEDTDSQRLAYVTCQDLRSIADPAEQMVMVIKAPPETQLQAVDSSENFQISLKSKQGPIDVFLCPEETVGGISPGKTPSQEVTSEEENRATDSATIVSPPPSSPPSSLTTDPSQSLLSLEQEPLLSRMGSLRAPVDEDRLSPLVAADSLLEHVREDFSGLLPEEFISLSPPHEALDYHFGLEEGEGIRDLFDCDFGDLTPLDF
CCAAT/enhancer-binding protein beta (Homo sapiens), sequence (P17676 whole entry, looked up): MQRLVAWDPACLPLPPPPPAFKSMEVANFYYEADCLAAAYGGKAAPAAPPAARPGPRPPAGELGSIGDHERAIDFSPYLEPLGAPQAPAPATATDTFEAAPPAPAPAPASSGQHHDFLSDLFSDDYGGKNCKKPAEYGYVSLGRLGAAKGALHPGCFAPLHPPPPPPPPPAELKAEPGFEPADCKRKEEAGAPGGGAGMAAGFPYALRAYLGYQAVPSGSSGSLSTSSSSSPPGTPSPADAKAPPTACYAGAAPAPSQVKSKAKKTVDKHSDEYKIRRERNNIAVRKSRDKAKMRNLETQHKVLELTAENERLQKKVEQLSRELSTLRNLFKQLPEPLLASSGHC
Aryl hydrocarbon receptor (Homo sapiens), sequence (P35869 whole entry, looked up): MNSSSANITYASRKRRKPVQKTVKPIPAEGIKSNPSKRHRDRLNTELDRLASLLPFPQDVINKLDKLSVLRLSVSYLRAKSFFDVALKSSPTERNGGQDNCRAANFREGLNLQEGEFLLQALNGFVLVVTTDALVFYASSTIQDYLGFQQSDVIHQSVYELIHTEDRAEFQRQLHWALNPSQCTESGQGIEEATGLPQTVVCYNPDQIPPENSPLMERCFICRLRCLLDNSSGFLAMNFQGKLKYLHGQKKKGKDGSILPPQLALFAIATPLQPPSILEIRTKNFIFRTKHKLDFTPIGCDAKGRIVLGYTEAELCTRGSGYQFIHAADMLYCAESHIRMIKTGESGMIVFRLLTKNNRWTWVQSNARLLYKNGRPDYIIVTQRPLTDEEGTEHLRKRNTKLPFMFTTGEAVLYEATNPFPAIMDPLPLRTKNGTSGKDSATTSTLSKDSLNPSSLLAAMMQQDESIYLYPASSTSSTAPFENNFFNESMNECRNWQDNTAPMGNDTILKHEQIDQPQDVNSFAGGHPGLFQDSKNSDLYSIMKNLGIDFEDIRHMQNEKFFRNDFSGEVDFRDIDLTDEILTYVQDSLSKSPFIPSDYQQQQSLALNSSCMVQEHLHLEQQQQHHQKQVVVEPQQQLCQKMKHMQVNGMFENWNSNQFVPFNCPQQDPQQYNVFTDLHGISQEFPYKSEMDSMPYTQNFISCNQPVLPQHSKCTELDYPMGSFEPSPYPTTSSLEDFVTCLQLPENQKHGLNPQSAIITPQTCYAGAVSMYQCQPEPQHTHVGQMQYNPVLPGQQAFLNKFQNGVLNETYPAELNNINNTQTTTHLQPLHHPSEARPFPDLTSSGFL

CC1=C2C[C@H]3[C@@H](CC=C4C[C@@H](O)CC[C@@]43C)[C@@H]2CC[C@]12O[C@@H]1C[C@H](C)CN[C@H]1[C@H]2C
inactive: [1] | [3] | [5] | [6] | [7] | [8] | [9] | [10] | [11] | [12] | [13] | [15] | [16] | [17]
active: [2] 13.9 µM | [4] 13.3 µM | [14] 13 µM

Cc1cc(O)ccc1Cl
active: [12] 48.5 µM
inactive: [1] | [2] | [3] | [4] | [5] | [6] | [18] | [7] | [8] | [9] | [19] | [10] | [11] | [13] | [14] | [15] | [16] | [17]

O=C(O)C(F)(F)C(F)(F)C(F)(F)C(F)(F)C(F)(F)F
inactive: [1] | [2] | [3] | [4] | [5] | [6] | [7] | [8] | [9] | [19] | [10] | [11] | [12] | [13] | [14] | [15] | [16] | [17]

O=S(=O)(O)C(F)(F)C(F)(F)C(F)(F)C(F)(F)C(F)(F)C(F)(F)F
active: [5] 117 µM | [12] 100 µM and 150 µM
inactive: [1] | [2] | [3] | [4] | [5] | [6] | [18] | [8] | [9] | [10] | [11] | [12] | [13] | [14] | [15] | [16] | [17]

Cc1cccc(C)c1N
inactive: [1] | [2] | [3] | [4] | [20] | [5] | [6] | [7] | [8] | [9] | [10] | [11] | [12] | [13] | [14] | [15] | [16] | [17]

O=C(NC(=O)c1cc(F)c(F)cc1Cl)Nc1cc(F)ccc1N1CCC(C(=O)O)CC1
active: [7] 4.16 µM
inactive: [1] | [2] | [3] | [4] | [20] | [5] | [6] | [8] | [9] | [10] | [11] | [12] | [13] | [14] | [15] | [16] | [17]
